# Data from ChEMBL document CHEMBL1961873, “Compounds: GSK PKIS; Assays: Nanosyn kinase panel” (2012).
# What was measured:
# [1] = target: Sphingosine kinase 1 (Homo sapiens) (UniProt Q9NYA1); details: at 1 µM;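 further: mean SPHK1 inhibition value reported from the GSK PKIS kinase panel screen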
# [2] = target: T1, Sphingosine kinase 2 (Homo sapiens) (UniProt Q9NRA0); details: at 0.1 µM
# T1 sequence (whole entry): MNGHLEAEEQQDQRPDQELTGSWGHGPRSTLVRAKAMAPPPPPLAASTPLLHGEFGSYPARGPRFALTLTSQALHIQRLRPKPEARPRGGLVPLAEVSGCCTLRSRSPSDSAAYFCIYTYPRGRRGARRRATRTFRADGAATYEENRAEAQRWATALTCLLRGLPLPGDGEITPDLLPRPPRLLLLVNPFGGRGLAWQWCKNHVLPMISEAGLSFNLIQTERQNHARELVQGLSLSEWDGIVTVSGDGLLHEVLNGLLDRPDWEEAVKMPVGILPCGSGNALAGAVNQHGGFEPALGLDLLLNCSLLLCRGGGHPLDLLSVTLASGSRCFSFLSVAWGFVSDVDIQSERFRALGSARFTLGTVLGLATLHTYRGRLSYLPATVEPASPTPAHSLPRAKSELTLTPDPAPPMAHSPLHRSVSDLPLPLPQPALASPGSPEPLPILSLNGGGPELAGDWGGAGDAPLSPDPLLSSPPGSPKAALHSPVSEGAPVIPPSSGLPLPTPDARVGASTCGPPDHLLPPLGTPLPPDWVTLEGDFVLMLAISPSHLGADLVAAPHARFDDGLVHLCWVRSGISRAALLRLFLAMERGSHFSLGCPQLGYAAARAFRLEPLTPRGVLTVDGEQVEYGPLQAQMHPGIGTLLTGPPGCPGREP
# [3] = target: T1, Sphingosine kinase 2 (Homo sapiens); details: at 1 µM
# [4] = target: Casein kinase II subunit alpha (Homo sapiens) (UniProt P68400); details: at 0.1 µM
# [5] = target: Casein kinase II subunit alpha (Homo sapiens) (UniProt P68400); details: at 1 µM
# [6] = target: T2, Inhibitor of nuclear factor kappa-B kinase subunit alpha (Homo sapiens) (UniProt O15111); details: at 0.1 µM
# T2 sequence (whole entry): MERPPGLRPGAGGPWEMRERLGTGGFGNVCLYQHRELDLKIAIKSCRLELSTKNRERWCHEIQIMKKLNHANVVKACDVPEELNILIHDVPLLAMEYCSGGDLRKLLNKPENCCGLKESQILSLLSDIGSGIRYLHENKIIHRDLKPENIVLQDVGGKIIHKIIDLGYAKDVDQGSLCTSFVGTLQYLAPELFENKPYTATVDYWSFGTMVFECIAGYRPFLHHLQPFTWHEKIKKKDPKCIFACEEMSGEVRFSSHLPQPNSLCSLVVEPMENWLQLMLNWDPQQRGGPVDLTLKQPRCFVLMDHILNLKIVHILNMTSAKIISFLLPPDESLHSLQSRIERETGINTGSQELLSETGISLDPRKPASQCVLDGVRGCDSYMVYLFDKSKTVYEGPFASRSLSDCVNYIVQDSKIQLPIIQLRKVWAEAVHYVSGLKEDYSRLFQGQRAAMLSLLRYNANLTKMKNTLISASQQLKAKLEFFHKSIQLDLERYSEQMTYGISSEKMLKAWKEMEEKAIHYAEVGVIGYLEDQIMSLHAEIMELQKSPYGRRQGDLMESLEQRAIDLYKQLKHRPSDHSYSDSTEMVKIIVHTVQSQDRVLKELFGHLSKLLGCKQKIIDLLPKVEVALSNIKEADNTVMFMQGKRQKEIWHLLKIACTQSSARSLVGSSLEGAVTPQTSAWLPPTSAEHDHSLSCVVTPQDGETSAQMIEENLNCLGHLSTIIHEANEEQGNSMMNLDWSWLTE
# [7] = target: T2, Inhibitor of nuclear factor kappa-B kinase subunit alpha (Homo sapiens); details: at 1 µM
# [8] = target: T3, Inhibitor of nuclear factor kappa-B kinase subunit beta (Homo sapiens) (UniProt O14920); details: at 0.1 µM
# T3 sequence (whole entry): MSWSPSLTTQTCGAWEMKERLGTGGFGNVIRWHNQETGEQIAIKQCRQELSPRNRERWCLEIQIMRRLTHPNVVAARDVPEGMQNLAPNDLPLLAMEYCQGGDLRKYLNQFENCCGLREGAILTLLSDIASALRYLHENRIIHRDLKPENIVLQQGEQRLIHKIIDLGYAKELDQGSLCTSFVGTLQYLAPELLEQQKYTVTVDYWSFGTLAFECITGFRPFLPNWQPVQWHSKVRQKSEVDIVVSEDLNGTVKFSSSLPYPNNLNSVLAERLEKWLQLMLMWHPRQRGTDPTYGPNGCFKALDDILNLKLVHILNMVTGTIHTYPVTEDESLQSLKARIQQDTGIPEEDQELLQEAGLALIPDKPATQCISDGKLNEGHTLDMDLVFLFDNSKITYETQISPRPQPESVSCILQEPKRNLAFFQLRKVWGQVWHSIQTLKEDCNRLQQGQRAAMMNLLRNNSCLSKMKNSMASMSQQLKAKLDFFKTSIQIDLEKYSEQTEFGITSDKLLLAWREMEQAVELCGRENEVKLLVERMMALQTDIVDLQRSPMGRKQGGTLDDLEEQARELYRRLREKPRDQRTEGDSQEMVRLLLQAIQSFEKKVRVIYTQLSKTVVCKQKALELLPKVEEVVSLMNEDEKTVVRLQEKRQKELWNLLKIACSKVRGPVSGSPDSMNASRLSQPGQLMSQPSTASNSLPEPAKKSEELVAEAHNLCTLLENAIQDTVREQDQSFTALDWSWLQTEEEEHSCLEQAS
# [9] = target: T3, Inhibitor of nuclear factor kappa-B kinase subunit beta (Homo sapiens); details: at 1 µM
# [10] = target: T4, Inhibitor of nuclear factor kappa-B kinase subunit epsilon (Homo sapiens) (UniProt Q14164); details: at 0.1 µM;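 further: mean inhibition of IKKε reported, from the GSK PKIS dataset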
# T4 sequence (whole entry): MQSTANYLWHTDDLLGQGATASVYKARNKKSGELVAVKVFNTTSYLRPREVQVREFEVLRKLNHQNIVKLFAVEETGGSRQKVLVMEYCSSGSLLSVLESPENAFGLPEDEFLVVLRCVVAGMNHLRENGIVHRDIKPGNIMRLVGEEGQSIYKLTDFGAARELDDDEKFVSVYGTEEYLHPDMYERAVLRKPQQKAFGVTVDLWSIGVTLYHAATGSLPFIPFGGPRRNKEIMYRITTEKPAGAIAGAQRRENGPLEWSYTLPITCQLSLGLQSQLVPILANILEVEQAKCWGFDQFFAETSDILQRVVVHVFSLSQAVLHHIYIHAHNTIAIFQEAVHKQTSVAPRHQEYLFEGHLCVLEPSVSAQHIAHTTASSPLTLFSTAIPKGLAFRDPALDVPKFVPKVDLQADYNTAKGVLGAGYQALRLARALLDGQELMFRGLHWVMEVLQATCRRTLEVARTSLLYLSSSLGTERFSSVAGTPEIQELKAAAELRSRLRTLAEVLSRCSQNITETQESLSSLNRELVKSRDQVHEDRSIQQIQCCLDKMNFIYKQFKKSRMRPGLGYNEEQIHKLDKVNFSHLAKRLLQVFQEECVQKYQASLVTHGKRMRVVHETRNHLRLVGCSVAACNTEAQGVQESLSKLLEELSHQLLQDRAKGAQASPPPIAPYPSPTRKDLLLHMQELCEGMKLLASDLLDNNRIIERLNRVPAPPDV
# Casein kinase II subunit alpha (Homo sapiens), sequence (P68400 whole entry, looked up): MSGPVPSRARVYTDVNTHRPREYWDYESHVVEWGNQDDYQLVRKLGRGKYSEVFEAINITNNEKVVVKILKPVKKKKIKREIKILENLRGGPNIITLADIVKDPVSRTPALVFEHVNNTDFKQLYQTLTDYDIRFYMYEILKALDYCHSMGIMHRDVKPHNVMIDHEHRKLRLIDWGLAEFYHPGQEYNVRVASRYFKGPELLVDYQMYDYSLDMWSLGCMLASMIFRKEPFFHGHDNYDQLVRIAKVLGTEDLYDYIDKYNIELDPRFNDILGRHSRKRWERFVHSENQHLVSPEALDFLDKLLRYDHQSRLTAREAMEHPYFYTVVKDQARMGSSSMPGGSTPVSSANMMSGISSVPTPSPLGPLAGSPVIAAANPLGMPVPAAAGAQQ
# Sphingosine kinase 1 (Homo sapiens), sequence (Q9NYA1 whole entry): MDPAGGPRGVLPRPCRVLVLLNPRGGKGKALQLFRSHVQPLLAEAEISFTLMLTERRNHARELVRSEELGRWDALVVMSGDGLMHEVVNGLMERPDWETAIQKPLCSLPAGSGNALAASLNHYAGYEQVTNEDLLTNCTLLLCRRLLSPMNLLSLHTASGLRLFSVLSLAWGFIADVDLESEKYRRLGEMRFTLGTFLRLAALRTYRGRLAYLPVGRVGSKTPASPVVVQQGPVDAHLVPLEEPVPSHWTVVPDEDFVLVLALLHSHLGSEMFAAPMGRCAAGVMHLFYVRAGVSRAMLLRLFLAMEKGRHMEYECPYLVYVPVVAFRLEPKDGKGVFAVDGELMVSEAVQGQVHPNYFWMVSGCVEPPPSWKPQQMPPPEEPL
compound,measurement,setting,value
CC(C)c1ccc2c(c1)NC(=O)/C2=N/Nc1ccc(S(N)(=O)=O)cc1,inhibition,[1],-1.85%
same,inhibition,[2],0.61%
same,inhibition,[3],1.73%
same,inhibition,[4],4.26%
same,inhibition,[5],0.39%
same,inhibition,[6],-1.84%
same,inhibition,[7],-4.08%
same,inhibition,[8],1.01%
same,inhibition,[9],0.14%
same,inhibition,[10],-1.18%
